Source: PubChem BioAssay AID1850 (Southern Research Specialized Biocontainment Screening …, 2009)
Out of some 310,000 compounds screened, about 1,000 (0.32%) were called active. Only a sample is shown. Entries with a potency or affinity are not part of this list. Values without a mark were called inactive. No rule for the calls is given here.

Assay: Inhibition of PhoP regulon, Salmonella typhi GFP reporter cells, confirmation, 4 h (AID 1850);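 also: 0% = induced wells with vehicle and 100% = uninduced wells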
Settings: Salmonella Typhi PhoP-promoter GFP reporter, fluorescence, at 50 µM, active compounds read high

Row | SMILES | inhibition
1 | Cc1ccccc1NC(=O)c1ccco1 | -6.44%
2 | COc1ccc(/C=C2\CCCC3C2=NC(=S)NC3c2ccc(OC)cc2)cc1 (stereo unspecified) | -6.47%
3 | COc1ccccc1-c1nc(-c2ccc(Br)cc2)no1 | 19.9%
4 | CC1CCCCN1CCNC(=O)c1ccc2c(c1)N(Cc1cccc(Cl)c1)C(=O)c1ccccc1S2=O (stereo unspecified) | -21.9%
5 | Cc1ccc(CNC(=O)C2CC(c3ccc(C(F)(F)F)cc3)=NO2)o1 (stereo unspecified) | -0.47%
6 | CCCc1cc(C(=O)OC)c(NC(=O)OCC)s1 | 0.48%
7 | COC(=O)CNC(=O)c1ccc(NS(=O)(=O)c2cc([N+](=O)[O-])ccc2Cl)cc1 | -1.71%
8 | CN(C)C(=O)c1ccc(-n2cnc3ccccc3c2=O)cc1 | 6.15%
9 | Cc1cc(O)c2c(c1)C(=O)c1cc(O)cc(O)c1C2=O | -20.4%
10 | COc1cc(NC(=O)c2cccs2)c(C(=O)OCC(=O)NC(=O)NCc2ccccc2)cc1OC | -3.62%
11 | NS(=O)(=O)c1ccc(NC(=O)COC(=O)c2ccc([N+](=O)[O-])s2)cc1 | 9%
12 | O=C(COC(=O)c1ccc([N+](=O)[O-])s1)Nc1ccccc1 | 4.19%
13 | S=c1[nH]nc(COc2ccc(Cl)cc2)n1-c1ccc(Cl)cc1 | 2.37%
14 | Cc1ccccc1N=Nc1ccc(O)c2ncccc12 | -0.137%
15 | Cc1ccc(N=Nc2ccc(O)c3ncccc23)cc1 | -8.35%
16 | CCOc1ccc(N(CC(=O)NC2CCCCC2)C(=O)CCC(=O)Nc2cc(C)ccn2)cc1 | 2.46%
17 | COc1ccc(C(CCNCc2ccc(N(C)C)cc2)c2ccccc2)cc1 (stereo unspecified) | 6.13%
18 | COc1ccc(C(CCN)c2ccc3c(c2)OCO3)cc1 (stereo unspecified) | -14.2%
19 | Cc1ccccc1OCCN1C(=O)c2ccccc2C1=O | -6.01%
20 | CCCNC(=O)COC(=O)c1ccc(S(=O)(=O)N2CCCCCC2)cc1 | -7.39%
21 | CCCCCCCC(=O)N1CCN(c2cc3c(cc2F)c(=O)c(C(=O)O)cn3CC)CC1 | 9.58%
22 | C=CCNC(=S)N1CCN(c2ncc3c(=O)c(C(=O)O)cn(CC)c3n2)CC1 | -7.57%
23 | CCCCCCCCC(=O)N1CCN(c2cc3c(cc2F)c(=O)c(C(=O)O)cn3CC)CC1 | -9.35%
24 | CCCCCCC(=O)N1CCN(c2cc3c(cc2F)c(=O)c(C(=O)O)cn3CC)CC1 | -12.4%

Row | SMILES | inhibition
25 | CCCCCCCCCC(=O)N1CCN(c2cc3c(cc2F)c(=O)c(C(=O)O)cn3CC)CC1 | -9.96%
26 | CCn1cc(C(=O)O)c(=O)c2cnc(N3CCN(C(=S)Nc4ccccc4)CC3)nc21 | 7.15%
27 | Cn1ccnc1SCC(=O)NC1CCCC1 | -6.69%
28 | Cc1cccc2cc(CN(C(=O)c3cccc([N+](=O)[O-])c3)C(C)C)c(=O)[nH]c12 | -4.34%
29 | COc1ccc(NC(=O)c2nc3nc(C)cc(C(F)F)n3n2)cc1OC | -3.09%
30 | CC(C)(C)c1ccc(CS(=O)(=O)CC2(O)CCN(C(=O)c3cccc(C(F)(F)F)c3)CC2)cc1 | -0.12%
31 | CS(=O)(=O)c1ccc(Cl)c(NC(=O)COC(=O)Cc2c[nH]c3ccccc23)c1 | -1.58%
32 | Cc1cc(N(CCO)CCO)ccc1N=Nc1cc(F)ccc1F | 22.3%
33 | CCCOc1cccc(C(=O)Nc2cccc3ncccc23)c1 | -5.81%
34 | CCOc1ccc(S(=O)(=O)N2CCN(C(=O)c3sccc3C)CC2)cc1 | -3.32%
35 | CCOC(=O)c1cn(CC)c2cc(N3CCCCC3)c(F)cc2c1=O | -24.8%
36 | CCCCCCn1cc(C(=O)O)c(=O)c2cc(F)c(N3CCN(C(=O)OCC)CC3)cc21 | -8.26%
37 | CCCCCCn1cc(C(=O)O)c(=O)c2cc(F)c(N3CCN(C)CC3)cc21 | -6.43%
38 | CCCCNc1nnc(SCC(=O)N2CCN(S(=O)(=O)c3ccc4ccccc4c3)CC2)s1 | -3.79%
39 | CC(=O)Nc1cccc(C(=O)OC(C)C(=O)NC2CCCc3ccccc32)c1 (stereo unspecified) | -2.01%
40 | CCNc1cc(N2CCOCC2)nc(SC)n1 | 7.57%
41 | COC(=O)C(c1cc(OC)c(O)c(OC)c1)(N1CCNC(C)C1)C(F)(F)F (stereo unspecified) | -16.6%
42 | Cc1cccc(-c2cc(=O)c(C(=O)O)cn2-c2ccc(F)cc2F)c1 | -13.4%
43 | COc1c(F)c(F)cc2c(=O)c(C(=O)O)cn(C3CC3)c12 | 1.27%
44 | O=C(O)c1cn(-c2ccc(N3CCCC3)c(F)c2)c2c(F)c(F)c(F)cc2c1=O | -7.01%
45 | CCOC(=O)c1cn(C2CC2)c2c(F)c(NCCCN(C)C)c(F)cc2c1=O | 4.81%
46 | CCOC(=O)c1cn(C2CC2)c2c(F)c(F)c(F)cc2c1=O | 5.55%
47 | O=C(O)c1cn(C2CCCCC2)c2ccccc2c1=O | 2.42%
48 | O=C(Nc1cccnc1)C1CC(c2ccccc2O)=NO1 (stereo unspecified) | -2.59%

Row | SMILES | inhibition
49 | CCNc1nc(NCC)nc(OCCOC(=O)c2ccccc2)n1 | -3.56%
50 | COc1cc(CNCCN2CCOCC2)ccc1OCc1ccccc1Cl | 8.72%
51 | COc1cccc(C2c3[nH]c4ccccc4c3C[C@H]3C(=O)N(c4ccccc4C(=O)N4CCC(C(=O)O)CC4)C(=O)N23)c1 (stereo partly specified) | -4.46%
52 | O=C(c1cccc(F)c1)N1CCN(C(=O)c2cc3nc(-c4ccco4)cc(C(F)(F)F)n3n2)CC1 | -3.4%
53 | COc1cc(NC(=O)Cc2ccc(F)cc2)cc(OC)c1OC | -5.66%
54 | CCOC(=O)Cc1csc(NC(NC(=O)CC)(C(F)(F)F)C(F)(F)F)n1 | 0.93%
55 | CC1CCCCC1NC(=O)COC(=O)COc1ccccc1Cl (stereo unspecified) | -4.09%
56 | O=C(CCS(=O)(=O)c1cccc2nonc12)N1CCCc2ccccc21 | 4.05%
57 | CCOc1ccc(C(=O)Nc2nc(C)c(C(=O)OC)s2)cc1 | -11%
58 | CCOc1ccc(S(=O)(=O)N2CN3CCN(C3)C2)cc1 | -2.97%
59 | Cc1ccc(S(=O)(=O)N2CN3CCN(C3)C2)cc1 | 13.8%
60 | Cc1ccc(N2C(=O)c3ccccc3C2=O)cc1 | -2.86%
61 | CC(=O)N(c1ccc(Cl)cc1)c1nc(C)cc(C)c1C#N | 6.97%
62 | O=C(Nc1ccncc1)Nc1ccc(F)c(Cl)c1 | 14.2%
63 | CCc1ccc(NC(=O)Nc2cnccn2)cc1 | -5.86%
64 | O=C(Nc1ccncc1)Nc1ccncc1 | 0.03%
65 | S=C(NCc1ccc(Cl)cc1)Nc1ccccc1 | -8.41%
66 | CCc1ccc(NC(=O)Nc2ccon2)cc1 | -5.91%
67 | S=C(NCc1ccncc1)Nc1ccc(Cl)cc1 | -0.61%
68 | O=C1CCS/C(=N\N=C\c2ccc(Cl)cc2Cl)N1 | 6.05%
69 | CCc1ccc(-c2cc3c(=O)n(CC(=O)NCCCN4CCN(C)CC4)ncn3n2)cc1 | 5.21%
70 | CC1CCCCC1NC(=O)CSc1ccc([N+](=O)[O-])cc1 (stereo unspecified) | 6.99%
71 | Cc1cc(-c2nnc3n2N=C(c2ccc(F)cc2)CS3)n[nH]1 | -5.9%
72 | COc1ccccc1-n1c(C)cc(C=O)c1C | -1.75%

Row | SMILES | inhibition
73 | CCCc1nc(Cl)c(C#N)c2c1CCCC2 | -3.33%
74 | CCOC(=O)Cc1cn2c(=O)cc(CSCC(=O)Nc3ccc(C)c(C)c3)nc2s1 | -2.4%
75 | COc1cc2[nH]c3c(c2cc1OC)CCN1CCCC[C@@H]31 | 5.9%
76 | O=S(=O)(c1ccc(F)cc1)c1nc(-c2ccco2)oc1Nc1ccc(F)cc1 | -12.3%
77 | C=CCn1c(SCC(=O)NC2CCS(=O)(=O)C2)nnc1-c1ccc(Cl)cc1 (stereo unspecified) | -6.21%
78 | O=C(Nc1nnc(C2=COCCO2)o1)c1ccc(F)cc1 | 1.96%
79 | O=C(CSc1nnc(C2COc3ccccc3O2)o1)Nc1ccc(F)cc1Cl (stereo unspecified) | -3.78%
80 | CCOC(=O)C1=C(COC(=O)C2(C)CC2(Cl)Cl)NC(=O)NC1c1ccc(OC)cc1 (stereo unspecified) | 6.71%
81 | COc1ccccc1CNCC(=O)Nc1cc(S(=O)(=O)N2CCCCCC2)ccc1Cl | -6.34%
82 | CCN(c1ccc(C(O)(C(=O)OC)C(F)(F)F)cc1)S(=O)(=O)c1ccccc1 (stereo unspecified) | -2.75%
83 | COc1ccc(Cl)cc1C(=O)NCCN(C)C | -0.53%
84 | CN(C)CCNC(=O)COc1ccc(Cl)cc1Cl | 1.91%
85 | CCCSc1nc(N)cc(=O)[nH]1 | 5.93%
86 | Cc1ccc2c(c1)c1c3n2CCN(C(=O)CN2CCN(C)CC2)C3CCC1 (stereo unspecified) | 4.43%
87 | Oc1ccc2c(c1)c1c3n2CCNC3CCC1 (stereo unspecified) | -4.83%
88 | c1ccc(-c2ccc3c(c2)c2c4n3CCN=C4CCC2)cc1 | 6.31%
89 | Cc1ccc2c(c1)c1c3n2CCN=C3CCC1 | 0.52%
90 | Cc1ccc2c(c1)c1c3n2CCN(C(=O)CCl)C3CCC1 (stereo unspecified) | 7.2%
91 | Cc1ccc2c(c1)c1c3n2CCCNC3CCC1 (stereo unspecified) | 5.15%
92 | CCOP(=O)(c1ccccc1)C1(O)CCCCC1 (stereo unspecified) | 14.1%
93 | Cc1ccc(S(=O)(=O)N2C(=O)CCC2C(=O)O/N=C(\N)c2ccccc2)cc1 (stereo unspecified) | -13.3%
94 | O=C(CN(C(=O)c1csnn1)c1ccccc1Cl)NC1CCCC1 | 13.4%
95 | O=C(O)c1cccc([N+](=O)[O-])c1C(=O)Nc1nc2ccccc2s1 | 4.78%
96 | CCn1c(CN2c3ccccc3Sc3ccccc32)n[nH]c1=S | 4.44%
